Assay results from PubChem BioAssay AID489042 (NMMLSC, 2010).
Unmarked numbers belong to inactive results. Calls of active or inactive are those of the source. No stated cut-off is given here; in the data, active means inhibition score above about 11; inactive means the rest.

test: yeast proliferation inhibition, dose response, BY4741, OD595, 24 h (AID 489042); conditions: S. cerevisiae BY4741 growth, stronger effect = higher value

For C=C1C(O)[C@@H]2O[C@]3(CC[C@H](/C=C/C(C)[C@@H]4CC(C)=CC5(O[C@H](C[C@@](C)(O)C(=O)O)CCC5O)O4)O3)CC[C@H]2O[C@@H]1C(O)CC(C)[C@H]1OC2(CCCCO2)CCC1C (stereo not given in full), the inhibition score was 21 (active).
For Oc1cccc2nc3ccccc3nc12, the inhibition score was 21 (active).

Going from C[C@]12CCC3C(CC[C@H]4C[C@H](O)CC[C@]34C)C1C[C@@H](CCCCl)[C@@H]2O (stereo not given in full) to C[C@]12CCC3C(CC[C@H]4C[C@@H](O)CC[C@]34C)[C@H]1CC[C@H]2O (stereo not given in full), the inhibition score falls from 10 to 0.

OCC[n+]1c2ccccc2nc2ccc(N3CCOCC3)cc21 and C[n+]1c2ccccc2nc2ccc(NCCO)cc21 are the same in inhibition score: 0 for the first, 0 for the second.

First: Cn1c(=O)[nH]c2nncnc2c1=O
Second: Cn1c(O)c(C(=Nc2ccc(F)cc2)c2ccccc2Cl)c(=O)n(C)c1=O
The inhibition score of the first is lower: 0 for the first, 10 for the second.

Nc1cc2nc3ccccc3nc2cc1N and CNc1ccc2nc3ccccc3[n+](C)c2c1 are the same in inhibition score: 0 for the first, 0 for the second.

C#C[C@]1(O)[C@H](O)CC2C3CC[C@H]4C[C@@H](O)CC[C@]4(C)C3CC[C@@]21C (stereo not given in full) and C[C@]12CCC3C(CC[C@H]4C[C@H](O)CC[C@]34C)C1CCC2=O (stereo not given in full) are the same in inhibition score: 0 for the first, 0 for the second.

O=c1[nH]c(O)c(C=Nc2ccc(F)c(Cl)c2)c(=O)[nH]1 and C[C@]12CCC3C(CC[C@H]4C[C@@H](O)CC[C@]34C)C1CC[C@@H]2OC(=O)[C@H](N)CCCCN (stereo not given in full) are the same in inhibition score: 0 for the first, 0 for the second.

With CC(=O)O[C@H]1CCC2C3CC[C@H]4[C@@H](O)[C@H](O)CC[C@]4(C)C3CC[C@@]21C (stereo not given in full) the inhibition score was 0.
